Assay results published in PubChem BioAssay AID1851 (National Center for Advancing Translational Sciences (NCATS), 2009).
The campaign covered roughly 16,000 compounds. About 5,100 (32%) were called active. About 25% were inconclusive and are not listed. Some of the results follow. Unmarked numbers belong to inactive results. Calls come from the whole dose curve; as a rule, active = well fitted curve in the direction sought with a large enough effect; inconclusive = small, poorly fitted or top-dose-only effect, or effect the other way; inactive = no such curve, though single readings can be large or run the other way.

biological target: Cytochrome P450 3A4 (Homo sapiens) (UniProt P08684); assay: Cytochrome panel assay with activity outcomes; conditions: recombinant CYP, pro-luciferin dealkylation, luminescence, p450-cyp3a4; series mostly up to 57.1 µM; activity, negative = inhibition: at the top concentration
% is set by controls: 0 for no effect and ±100 for the full control effect.

Chain of Cytochrome P450 3A4 (Homo sapiens) (P08684 whole entry, looked up): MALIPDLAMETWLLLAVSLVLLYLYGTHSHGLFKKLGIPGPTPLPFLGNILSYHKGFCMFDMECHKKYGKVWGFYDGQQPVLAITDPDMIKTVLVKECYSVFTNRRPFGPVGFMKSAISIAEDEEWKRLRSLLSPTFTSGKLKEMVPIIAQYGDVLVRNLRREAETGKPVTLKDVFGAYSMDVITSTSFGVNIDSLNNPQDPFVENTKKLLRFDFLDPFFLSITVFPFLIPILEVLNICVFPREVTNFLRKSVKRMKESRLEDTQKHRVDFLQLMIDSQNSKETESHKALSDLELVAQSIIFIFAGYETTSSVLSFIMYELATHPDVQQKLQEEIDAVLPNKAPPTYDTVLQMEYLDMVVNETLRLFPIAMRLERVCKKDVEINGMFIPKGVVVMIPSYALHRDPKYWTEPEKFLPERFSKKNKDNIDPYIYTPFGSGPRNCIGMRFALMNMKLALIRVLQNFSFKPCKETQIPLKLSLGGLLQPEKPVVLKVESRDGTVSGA

| SMILES | activity, negative = inhibition | AC50 |
| --- | --- | --- |
| COc1cc2c(cc1OC)[C@@]13CCN4C=C5CCO[C@H]6CC(=O)N2[C@@H]1[C@@H]6[C@H]5C[C@H]43 | 13.3% [at 11.4 µM] | – |
| c1cc(CN2CCCC3(CCNCC3)C2)ccn1 | – | 15.8 µM (active) |
| O=c1c2ccccc2nc(N2CCCC2)n1-c1ccc(Cl)cc1 | – | 12.6 µM (active) |
| C[C@@]12C=CC(=O)C=C1CC[C@@H]1C2=CC[C@]2(C)[C@@H]1CC[C@H]2C(=O)CN1CCN(c2cc(N3CCCC3)nc(N3CCCC3)n2)CC1 | – | 3.16 µM (active) |
| C[C@H](c1ccccc1)N1CCN([C@@H](C)c2ccccc2)CC1 | -13.4% [at 11.4 µM] | – |
| O=C(O)[C@@H]1[C@H](C(=O)O)[C@]2(Cl)C(Cl)=C(Cl)[C@@]1(Cl)C2(Cl)Cl | -9.54% [at 11.4 µM] | – |
| O=C(CCN1CC2CCC(CC2)C1)c1cccs1 | -19.3% [at 11.4 µM] | – |
| Cn1cnc(CCN)c1 | -1.69% | – |
| Cn1cc(C(=O)C(=O)N[C@H]2CN3CCC2CC3)c2ccccc21 | -12.3% | – |
| Cc1cccc(NC(=S)NC2CC3CCCC(C2)N3Cc2cccs2)c1 (stereo unspecified) | -1.32% [at 2.29 µM] | – |
| Cc1cc(C)c(-n2c(O)c(C=NCCN3CCOCC3)c(=O)[nH]c2=O)c(C)c1 | – | 25.1 µM (active) |
| CN1CCN(c2ncc3ncc(=O)n(C)c3n2)CC1 | 0.0574% | – |
| C[N+](C)(C)CCCCCC[N+](C)(C)C | -2.76% [at 25.6 µM] | – |
| c1ccc(CN2CCCC3(CCNCC3)C2)cc1 | -19.6% | – |
| COc1cc2c(cc1OC)[C@@]13CCN4CC5=CCO[C@H](CC(=O)O)[C@@H]([C@H]1N2)[C@H]5C[C@H]43 | -10.2% [at 11.4 µM] | – |
| CCCCC1(CCCC)C(=O)NC(=Nc2cccc(C)c2)NC1=O | – | 12.6 µM (active) |
| CCOC(=O)C1=C(C)OC(N)=C(C#N)C12C(=O)N(C)c1ccccc12 (stereo unspecified) | – | 6.31 µM (active) |
| Cc1cccc(N2C(=O)NC(=O)/C(=C\c3cnn(-c4ccccc4)c3)C2=O)c1 | 8.31% [at 2.29 µM] | – |
| CCCCCCC[n+]1ccc(-c2cc[n+](CCCCCCC)cc2)cc1 | -27.3% | – |
| C=C1[C@@H]2CC[C@H]3[C@@]4(C)C[C@@H](O[C@@H]5O[C@H](CO)[C@H](OS(=O)(=O)O)[C@@H](OS(=O)(=O)O)[C@@H]5OC(=O)CC(C)C)C[C@@H](C(=O)O)[C@H]4CC[C@@]3(C2)[C@H]1O | -7.65% [at 25.6 µM] | – |
| CC(C)CNCCc1ccccn1 | -8.38% [at 11.4 µM] | – |
| C/C(=C\C=C/[C@@H](C)C(=O)O)[C@H]1CN[C@H](C(=O)O)[C@@H]1CC(=O)O | -6.56% | – |
| O=C1Nc2ccc(I)cc2/C1=C/c1cc(Br)c(O)c(Br)c1 | – | 5.01 µM (active) |

| SMILES | activity, negative = inhibition | AC50 |
| --- | --- | --- |
| CCC1=C(C[C@H]2NCCc3ccccc32)C[C@@H]2c3cc(OC)c(OC)cc3CCN2C1 | -26.3% [at 11.4 µM] | – |
| CCCOc1ccc2[nH]cc(C3=CCNCC3)c2n1 | – | 2.51 µM (active) |
| Cc1ccc(N=Nc2c(O)[nH]c(=O)[nH]c2=O)c([N+](=O)[O-])c1 | 14.9% | – |
| CC[C@H](C(=O)[C@H](C)[C@H](O)[C@H](C)CCc1ccc(C)c(O)c1C(=O)O)[C@H]1O[C@](CC)([C@@H]2CC[C@@](O)(CC)[C@H](C)O2)C[C@H]1C | – | 7.94 µM (active) |
| CCN(CCCl)Cc1ccccc1Br | -11.1% | – |
| C[C@@H]1CC[C@@H]2N(C1)C[C@H]1[C@@](O)([C@H](O)C[C@]3(O)[C@H]4CC[C@H]5[C@]6(O)O[C@]4(C[C@]13O)[C@@]5(C)CC[C@@H]6O)[C@@]2(C)O | -1.62% [at 11.4 µM] | – |
| C[C@]12CCC3c4ccc(OCC(=O)O)cc4CCC3C1CCC2=O (stereo partly specified) | -8.48% [at 11.4 µM] | – |
| COCCCN1Cc2ccccc2C1=N | -4.09% | – |
| O=C(CN1CCCCC1)Nc1ccc(Br)cc1C(=O)c1ccccc1Cl | -0.765% [at 2.29 µM] | – |
| CC(C)[C@]1(O)[C@@H](OC(=O)c2ccc[nH]2)[C@]2(O)[C@@]3(C)C[C@@]4(O)O[C@@]5([C@H](O)[C@@H](C)CC[C@]35O)[C@]2(O)[C@]41C | -24.6% [at 11.4 µM] | – |
| C[C@]12CC[C@H]3c4ccc(O)cc4CC[C@@H]3[C@H]1CC[C@@H]2OC(=O)CCc1ccccc1 | -2.52% [at 11.4 µM] | – |
| NCCP(=O)(O)O | -6.9% [at 11.4 µM] | – |
| CCc1ccccc1NC(=O)NC1CC2CCC(C1)N2Cc1cccs1 (stereo unspecified) | -21.2% | – |
| O=P(O)(O)C(Cl)(Cl)P(=O)(O)O | 7.29% | – |
| CN1C2CCC1CC(OC(=O)c1ccc(Cl)cc1)C2 (stereo unspecified) | 0.0365% | – |
| CC(C)CNC(=S)NC1CC2CCCC(C1)N2Cc1ccco1 (stereo unspecified) | 2.91% [at 2.29 µM] | – |
| NC(N)=NCCN=C(N)N | 0.983% [at 11.4 µM] | – |
| NC(=NCCc1ccc(I)cc1)SCCCc1cnc[nH]1 | – | 0.794 µM (active) |
| C[C@@]12CC[C@H]3[C@H](CC=C4C[C@@H](O)CC[C@@]43C)[C@@H]1CC[C@@H]2N(CCO)CCO | 12.7% [at 11.4 µM] | – |
| COc1ccc(C(=O)c2c(C)n(CCN3CCOCC3)c3cc(I)ccc23)cc1 | – | 5.01 µM (active) |
| c1cc2cc(c1)C[n+]1ccc(c3ccccc31)NCc1ccc(cc1)CNc1cc[n+](c3ccccc13)C2 | 11.2% | – |
| CC[C@]1([C@H]2O[C@@H]([C@@H]3O[C@](O)(CO)[C@@H](C)C[C@H]3C)C[C@H]2C)CC[C@@H]([C@]2(C)CC[C@@]3(C[C@@H](O)[C@@H](C)[C@@H]([C@H](C)[C@H](OC)[C@H](C)C(=O)O)O3)O2)O1 | -4.62% [at 25.6 µM] | – |
| Cc1nc(-c2ccc(-c3ccc(C(=O)N4CCc5cc6c(cc54)C4(CCN(C)CC4)CO6)cc3)c(C)c2)no1 | -15.2% | – |
